# Source: PubChem
# Shown are actives, neighbours in structure and some others; about 0.9% of the full set was active somewhere.
# Rhodamine autofl – compound autofluorescence in rhodamine spectral region; Rhodamine-region fluorescence, 547/598 nm, Tris buffer; hits give high values; max dye-equivalent concentration, M; hit rate 0.05% among 59,000; AID 594; in the data active means max dye-equivalent concentration above about 11 nM; inconclusive means between about 1.1 nM and that limit
#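 qHTS spectral profiling of compounds without any target or enzyme present, in pH 8.0 Tris buffer; plates were read after a 15-minute room-temperature incubation using the rhodamine-region filter set.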
# Resorufin fluor – resorufin region autofluorescence | Compound fluorescence, resorufin region 547/598 nm, buffer; hits give high values | max dye-equivalent concentration, M | hit rate 0.04% among 59,000 | AID 588
#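 Tris 100 mM pH 8.0; compound added, 15 min RT; CCD imager read, ex 547 nm/em 598 nm; signal normalized to resorufin standard curve (six concentrations per plate) as dye-equivalent concentration.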
# A488 autofl – A488 region autofluorescence; compound autofluorescence, A488 spectral region, dye equivalency; Compound Type: qHTS ECL - MLSMR; max dye equivalency, M; hit rate 0.1% among 59,000; AID 591
#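 Compounds pin-transferred into 100 mM Tris buffer, pH 8.0, incubated 15 min at room temperature, then imaged with 480 nm excitation/540 nm emission filters. Fluorescence converted to Alexa 488 dye-equivalent concentration via an on-plate six-point A488 standard curve.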
# Texas Red fluor – compounds fluorescent in Texas Red spectral region; Compound fluorescence, Texas Red channel, 547/618 nm; hits give high values; hit rate 0.06% among 59,000; max dye-equivalent concentration, M; in the data active means max dye-equivalent concentration above about 10 nM; inconclusive means between about 1.1 nM and that limit
#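 Fluorescence at ex 547/em 618 nm, normalized against an on-plate Texas Red standard series to give dye-equivalent concentration per compound concentration. Buffer 100 mM Tris, pH 8.0; 15 min RT incubation before CCD imaging.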
# Fluorescein fluor – compound fluoresces in the fluorescein spectral region; Compound autofluorescence, 480/540 nm, fluorescein-equivalent; hits give high values; max fluorescein-equivalent concentration, M; hit rate 0.91% among 59,000; in the data active means max fluorescein-equivalent concentration above about 10 nM; inconclusive means between about 1.1 nM and that limit
#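 Autofluorescence profiling; 100 mM Tris, pH 8.0; incubation 15 min at RT; ex/em 480/540 nm; result as fluorescein-equivalent concentration.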
# A647 fluor – compound autofluorescence in A647 spectral region. max dye-equivalent concentration, M. Compound fluorescence, A647 channel (570/671 nm), Tris buffer. 59,000 tested, under 10 active;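 further: values scaled relative to a standard on each plate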
#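 Each compound's intrinsic fluorescence at 570 nm excitation and 671 nm emission is measured across its concentration series in 100 mM Tris, pH 8.0, after 15 min at room temperature, and reported relative to an A647 curve.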
# * marks the source's active call; other numbers are inactive results; i = inactive; u = inconclusive. Unless noted, how the calls were made is not given here.
SMILES,Rhodamine autofl,Resorufin fluor,A488 autofl,Texas Red fluor,Fluorescein fluor,A647 fluor
CCN(CC)CCCn1c(=S)[nH]c2ccccc2c1=O,i,i,i,i,i,1.5e-09
N#CC(C(=O)NC1CCCCC1)c1nc2ccccc2nc1N1CCCCC1 (stereo not given),i,i,i,i,u,2.15e-08
CN(C)c1ncc2nc(-c3cccs3)c(=O)n(C)c2n1,i,i,i,i,1.46e-08M*,1.51e-08
Clc1ccccc1-c1ccc2ncnc(NCCN3CCOCC3)c2c1,i,i,i,i,u,4.67e-08
CCN(CC)[C@@H](C)C(=O)N1c2ccccc2Sc2ccccc21,i,i,i,u,i,6.7e-09
CC[C@H](C)C(=O)O[C@@H]1CCC=C2C=C[C@H](C)[C@@H](CC[C@H]3C[C@@H](O)CC(=O)O3)[C@H]21,i,i,i,i,i,1e-09
O=C1c2ccccc2C(=O)c2c(NC3CCCCC3)ccc(Nc3ccc(S(=O)(=O)O)cc3)c21,1.2e-08M*,u,i,6.07e-08M*,u,3.33e-08
CO[C@H]1[C@H](O[C@H]2O[C@@H](C)[C@@H](O[C@@H]3C[C@](C)(O)[C@H](O)[C@H](C)O3)[C@@H](N(C)C)[C@@H]2O)[C@@H](CC=O)C[C@@H](C)[C@@H](O[C@H]2CC[C@H](N(C)C)[C@H](C)O2)/C=C\C=C/C[C@@H](C)OC(=O)C[C@H]1O,i,i,i,u,u,1.7e-09
CCOC(=O)c1sc(SCC(=O)Nc2ccc(N(C)C)cc2)nc1N,i,i,i,i,i,1.55e-08
CCn1nc(-c2ccccc2)c2nc3ccccc3nc21,i,i,1.2e-08M*,i,2.42e-07M*,1e-09
COc1ccc2c(C)cc(SCC(=O)N3CCOCC3)nc2c1,i,i,u,i,5.88e-08M*,3.66e-08
CCOn1c(=O)c(-c2cc3ccccc3o2)[n+]([O-])c2ccccc21,i,i,u,i,1.31e-07M*,1.39e-08
O=c1oc2c(CN3CCCCCC3)c(O)ccc2cc1-c1nc2ccccc2[nH]1,i,i,1.45e-07M*,i,2.97e-06M*,1e-09
N[C@@H](Cc1cccc([N+](=O)[O-])c1)C(=O)O,i,i,i,i,i,4.4e-09
COc1ccc(O)c(C(=O)c2cc(C#N)c(=O)n(-c3c(C)n(C)n(-c4ccccc4)c3=O)c2)c1,i,i,u,i,1.21e-07M*,1e-09
COc1ccccc1-c1cc(NCc2cnc(C)cn2)ncn1,i,i,i,i,i,1e-09
N#CC1=C(N)C(C#N)(C#N)[C@H](c2ccoc2)[C@H]2CN(Cc3ccccc3)CC=C12,i,i,u,u,3.51e-08M*,2.2e-09
COc1ccc(NC(=O)N2CC[C@@]3(CCCN(C(=O)c4ccncc4)C3)C2)cc1,i,i,i,i,i,2.01e-08
CN(C)CCNS(=O)(=O)N(C)C,i,i,i,i,u,4.56e-08
CCOc1ccc(C2C(C#N)=C(N)SC(N)=C2C#N)cc1OCC,i,i,i,i,1.43e-08M*,2.18e-08
FC(F)(F)c1ccccc1-c1nccc(NCCN2CCOCC2)n1,i,i,i,i,i,1e-09
CCOC(=O)CCSc1nc(C)cc(C(F)(F)F)c1C#N,i,i,i,i,1.48e-08M*,1e-09
COc1ccc(-n2c(=O)c(C)nc3cnc(Oc4ccccc4)nc32)cc1,i,i,i,i,i,1e-09
C=CCn1c(=S)[nH]c2ccc(Br)cc2c1=O,i,i,i,i,1.95e-08M*,7.9e-09
CN(C)CCCOc1nn(Cc2ccccc2)c2ccccc12,i,i,i,i,1.94e-08M*,2.32e-08
SMILES,Rhodamine autofl,Resorufin fluor,A488 autofl,Texas Red fluor,Fluorescein fluor,A647 fluor
C[C@@]12CCC(=O)C=C1CC[C@H]1[C@@H]2[C@@H](O)C[C@]2(C)[C@@H]1CC[C@@]2(O)C(=O)CO,i,i,i,i,u,2.21e-08
O=c1c2ccccc2c(/C=N/n2cnnc2)c(O)n1-c1ccccc1F,i,i,i,i,1.28e-08M*,2.8e-09
CCCCc1cc(=O)oc2c(CN(C)C)c(O)ccc12,i,i,i,i,u,2.69e-08
COC(=O)CC[C@@H](C)[C@H]1CC[C@H]2[C@H]3CC[C@H]4C[C@@H]5CC[C@@]4(C)C3(O5)[C@@H](Br)[C@@H](Br)[C@@]12C,i,i,i,i,i,1e-09
COc1cccc(Nc2ncc3nc(C)c(=O)n(CCc4ccccc4)c3n2)c1,i,i,i,i,i,1.02e-08
CN(C)c1ccc(N/C=C/C(=O)c2ccccc2)cc1,i,i,i,i,1.35e-08M*,1.19e-08
Cc1ccnn2c(-c3ccccc3)c3c(=O)n(C)c(=O)n(C)c3c12,i,i,i,i,1.18e-08M*,9.5e-09
O=c1cc(O)cc(/C=C\c2ccc(O)c(O)c2)o1,i,i,i,i,u,1e-09
COc1ccccc1/C=c1\sc2nc(-c3ccco3)nn2c1=O,i,i,i,i,i,6.3e-09
C=CCOC(=O)C(C#N)c1nc2ccccc2nc1N1CCN(Cc2ccccc2)CC1 (stereo not given),i,i,i,u,u,1e-09
CC(=O)N1CC=C2C(C#N)=C(N)C(C#N)(C#N)[C@H](c3ccoc3)[C@H]2C1,i,i,i,i,3.07e-08M*,6.05e-08
N#CC1=C(N)N(c2ccccc2)C2=C(C(=O)CCC2)C1c1ccsc1 (stereo not given),i,i,i,i,i,2.9e-09
FC(F)(F)c1cc(CO[C@@H]2CCCN[C@H]2c2ccccc2)cc(C(F)(F)F)c1,i,i,i,u,i,2.9e-09
CCOc1ccccc1C1C(C#N)=C(N)SC(N)=C1C#N,i,i,i,i,1.26e-08M*,9e-09
Cc1ccc(N2C(=O)[C@@H]3[C@H](C2=O)C2c4ccccc4C=CN2[C@@H]3C(=O)c2ccco2)cc1 (stereo not given in full),i,i,i,u,1.13e-08M*,1e-09
CN(C)c1ccc(-c2nccc(NCCN3CCOCC3)n2)cc1,i,i,i,i,u,1.1e-09
CN(C)c1ncc2nc(-c3cccs3)c(=O)n(CCc3ccccc3)c2n1,i,i,i,u,i,1.22e-08
COc1ccc(NC(=O)N2CCCC3(CCN(C(=O)c4ccc(OC)cc4)CC3)C2)cc1,i,i,i,i,2.61e-08M*,2.37e-08
O=[N+]([O-])c1ccc2ncccc2c1CCc1c([N+](=O)[O-])ccc2ncccc12,i,i,i,i,1.09e-08M*,1e-09
